RGS12 GoLoco inh: qHTS Assay for Inhibitors of RGS12 GoLoco Motif Activity (Red Fluorophore). Potency, µM (top dose mostly 61.6 µM), for the others: at the top dose activity, negative = inhibition, hits mostly inhibitors. 230,000 tested, 0.44% active. AID 880, 2007. Gai1:RGS12 GoLoco peptide FP, rhodamine, 10 min; active = well fitted inhibition curve with a large enough effect, not every such curve was filed as active; inactive = no such curve, though single readings can be large or run the other way; note: % is set by controls: 0 for no effect and ±100 for the full control effect; nearly all actives have a fitted effect of over 30% in size
KAT2A inh: qHTS Assay for Inhibitors of GCN5L2; 390,000 tested, 0.21% active; Potency, µM (titrated, usually from 58.9 µM), inactives show at the top dose activity change, negative = inhibition, most hits filed as inhibitors; Histone acetyltransferase KAT2A (Homo sapiens), Q92830; GCN5L2 HAT assay, ThioGlo1 CoA-SH fluorescence; note: % is set by controls: 0 for no effect and ±100 for the full control effect
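GCN5L2 (20 nM) in 50mM HEPES pH 7.5, 0.1mM EDTA, 0.01% Tween-20 preincubated 15 min with compounds at room temperature. Reaction started with H3(1-25) 75uM, acetyl-CoA 70uM, ThioGlo1 50uM; CoA-thiol fluorescence (Ex340/Em540) read at 0 and 20 min.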
TexasRed fluor: Total Fluorescence Counterscreen for Inhibitors of the Interaction of Thyroid Hormone Receptor and Steroid Receptor Coregulator 2. AID 1479, 2009. TRb/SRC2 Texas Red total fluorescence interference. Potency, µM (top dose mostly 106 µM), without a hit: at the highest dose fluorescence change, negative = quenching. 280,000 tested, 0.29% active; active = well fitted curve in either direction with a large enough effect; inconclusive = small, poorly fitted or top-dose-only effect; note: % is set by controls: 0 for no effect and ±100 for the full control effect
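Flags fluorescent or light-absorbing compounds by total fluorescence, S + 2P, at 555 nm excitation and 632 nm emission. Mixture: 20 nM Texas Red SRC2 peptide, 0.6 uM human TRb LBD, 1 uM T3, 5% DMSO; compound exposure 5 h at ambient temperature.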
VDR inh: Inhibitors of the vitamin D receptor (VDR): qHTS. 400,000 tested, 0.93% active. VDR-SRC2-3 peptide fluorescence polarization, 2 h. Vitamin D3 receptor (Homo sapiens), P11473. AID 504847, 2011. Potency, µM, for the others: max response, negative = inhibition, hits mostly inhibitors; note: % is set by controls: 0 for no effect and ±100 for the full control effect
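Two reagent solutions held at 4 deg C in the dark were dispensed, compounds pinned at 23 nl, and the mixture incubated 2 h at room temperature. Read-out: fluorescence polarization of VDR–SRC2-3 peptide binding.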
TRb-SRC2 inh: qHTS for Inhibitors of the Interaction of Thyroid Hormone Receptor and Steroid Receptor Coregulator 2 | Thyroid hormone receptor beta (Homo sapiens), P10828 | TRbeta-SRC2 peptide binding, fluorescence polarization; receptor liganded with 1 µM T3 | Potency, µM (top dose mostly 106 µM), for inactives: top-dose activity change, negative = inhibition, hits mostly inhibitors | 280,000 tested, 0.065% active | AID 1469, 2008;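 note: plate controls were bound peptide for no effect and peptide without receptor for full effect; nearly all actives have a fitted effect of over 50% in size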
Target sequence (P10828 whole entry, looked up): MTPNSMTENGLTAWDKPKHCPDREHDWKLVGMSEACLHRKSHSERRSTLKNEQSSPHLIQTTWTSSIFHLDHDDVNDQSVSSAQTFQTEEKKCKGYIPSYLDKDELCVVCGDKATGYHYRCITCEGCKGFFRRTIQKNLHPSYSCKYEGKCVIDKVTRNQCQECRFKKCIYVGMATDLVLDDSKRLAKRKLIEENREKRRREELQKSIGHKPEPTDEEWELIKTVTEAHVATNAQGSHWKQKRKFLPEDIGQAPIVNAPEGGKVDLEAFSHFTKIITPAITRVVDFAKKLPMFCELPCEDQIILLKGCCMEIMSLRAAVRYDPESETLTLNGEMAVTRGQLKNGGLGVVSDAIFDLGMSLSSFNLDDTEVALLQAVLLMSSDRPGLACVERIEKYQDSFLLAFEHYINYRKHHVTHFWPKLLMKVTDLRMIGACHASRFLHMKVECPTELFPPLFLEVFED
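Polarization signal, normalized between peptide-alone and full complex controls, measured compound effects on T3-liganded human TRb LBD (0.6 uM) binding 20 nM Texas Red SRC2 peptide after 5 hr.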
VDR inh confirm: qHTS for Inhibitors of the vitamin D receptor (VDR): Hit Validation in Primary Screen; shares compounds with VDR inh; VDR-coactivator inhibition assay, qHTS confirmation; Potency, µM, usual class: inhibitors; 840 tested, 89% active
VDR FP: qHTS for Inhibitors of the vitamin D receptor (VDR): Hit Validation using a Fluorescein Assay; AID 602200, 2012; VDR-coactivator binding, fluorescein fluorescence polarization; shares compounds with VDR inh; Potency, µM (highest dose often 57.1 µM), for inactives: at the top dose activity change, negative = inhibition, hits mostly inhibitors; 840 tested, 48% active
VDR bla: qHTS for Inhibitors of the vitamin D receptor (VDR): Hit Validation using a Beta-Lactamase Assay | shares compounds with VDR inh | VDR beta-lactamase reporter cells, FRET ratio; cells co-treated with VDR agonist LG190178 | Potency, µM (doses to about 46.1 µM), for inactives: top-dose activity change, negative = inhibition, most hits filed as inhibitors | 840 tested, 23% active | AID 602202, 2012; note: % is set by controls: 0 for no effect and ±100 for the full control effect
VDR cytotox: qHTS for Inhibitors of the vitamin D receptor (VDR): Hit Validation using a Cytotoxicity Assay. shares compounds with VDR inh. cytotoxicity counter-screen, cell viability, qHTS. Potency, µM (titrated, usually from 48.3 µM), for inactives: at the highest dose activity change, negative = cytotoxicity, hits mostly cytotoxic. 840 tested, 18% active. AID 602204, 2012;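 note: plate controls were DMSO for no effect and high-concentration cycloheximide for full effect; nearly all actives have a fitted effect of over 75% in size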
The depositor's hits bear a star; ! = not confirmed by another sample; [ ] = another dose, or the depositor's remark. Hits are enriched below; roughly 1.2% of the tested compounds scored in any of these assays. Unless noted, calls come from the whole dose curve; as a rule, active = well fitted curve in the direction sought with a large enough effect; inconclusive = small, poorly fitted or top-dose-only effect, or another doubt; inactive = no such curve, though single readings can be large; an effect the other way counts as inactive or inconclusive. Potency is the fitted concentration of half-maximal effect.

Results for COc1cc([N+](=O)[O-])ccc1-c1ccc(/C=C2\C(=O)ON=C2c2ccccc2)o1 ?
VDR inh: inconclusive; VDR inh confirm: 2.5*; VDR FP: 1.8µM*; VDR bla: inconclusive; VDR cytotox: inconclusive

Results for COc1cc(CNCc2ccncc2)cc(Br)c1OCc1ccccc1F ?
RGS12 GoLoco inh: -3%; KAT2A inh: -1%; TexasRed fluor: 0%; VDR inh: -5%; TRb-SRC2 inh: -1%

What do the screens show for `O=C(/C=C/c1ccnc2ccccc12)c1cccs1`?
RGS12 GoLoco inh: 16%; KAT2A inh: -14%; TexasRed fluor: -2%; VDR inh: inconclusive; TRb-SRC2 inh: 9%; VDR inh confirm: 11*; VDR FP: 18µM*; VDR bla: inconclusive; VDR cytotox: inconclusive

Results for O=c1[nH]c(/C=C/c2ccccc2)c([N+](=O)[O-])c(=O)[nH]1 ?
KAT2A inh: -24%; VDR inh: 22µM*; VDR inh confirm: 24*; VDR FP: inconclusive; VDR bla: 2%; VDR cytotox: 26%

Results for CCC(C)(C)n1nnnc1C(c1ccccc1)N1CCc2ccccc2C1 (configuration not stated) ?
RGS12 GoLoco inh: -11%; KAT2A inh: -3%; TexasRed fluor: -1%; VDR inh: -6%; TRb-SRC2 inh: -3%

Results for CCOC(=O)C1=C(Cc2ccc(F)cc2)C(=O)c2ccccc2C1=O ?
RGS12 GoLoco inh: 73%; KAT2A inh: -13%; TexasRed fluor: -1%; VDR inh: 4.5µM*; TRb-SRC2 inh: -4%; VDR inh confirm: 5.3*; VDR FP: inconclusive; VDR bla: -9%; VDR cytotox: -18%

How did Cc1sc(NC(=O)c2ccccc2)c(C(=O)c2ccccc2)c1C do in these assays?
RGS12 GoLoco inh: -8%; KAT2A inh: -14%; TexasRed fluor: -1%; VDR inh: 56µM*; TRb-SRC2 inh: -2%; VDR inh confirm: 19*; VDR FP: 8.9µM*; VDR bla: 23%; VDR cytotox: 20%

What do the screens show for `COC(=O)C1=C(C(=O)OC)[C@@H]2N(C)c3ccccc3[C@@]23C[C@@H](CO)N(C(=O)c2ccco2)C3=N1`?
RGS12 GoLoco inh: -5%[14.2 µM]; TexasRed fluor: -1%[11.2 µM]; TRb-SRC2 inh: 8%[11.2 µM]

How did Cc1cccc2c1N(CCCOc1ccccc1)C(=O)C2=O do in these assays?
RGS12 GoLoco inh: 6%; KAT2A inh: -8%; TexasRed fluor: -3%; VDR inh: 50µM*; TRb-SRC2 inh: -3%; VDR inh confirm: 19*; VDR FP: inconclusive; VDR bla: -10%; VDR cytotox: 10%

Results for O=S(=O)(/N=S1/CC=CCN1S(=O)(=O)c1ccccc1)c1ccccc1 (configuration not stated) ?
RGS12 GoLoco inh: 14%; KAT2A inh: -21%; TexasRed fluor: 0%; VDR inh: 3.5µM*; TRb-SRC2 inh: -26%; VDR inh confirm: 5.3*; VDR FP: inconclusive; VDR bla: -4%; VDR cytotox: 22%

Results for Oc1ccc(NCc2ccccc2OCc2ccccc2)cc1 ?
RGS12 GoLoco inh: -12%; KAT2A inh: -9%; TexasRed fluor: 50µM*![fluorescent]; VDR inh: 50µM*; TRb-SRC2 inh: 35µM*; VDR inh confirm: 14*; VDR FP: 14µM*; VDR bla: 6%; VDR cytotox: inconclusive

What do the screens show for `CCCc1cc(=O)oc2cc(C)c3c(C)coc3c12`?
RGS12 GoLoco inh: 5%; KAT2A inh: -8%; TexasRed fluor: -3%; VDR inh: -5%; TRb-SRC2 inh: 1%

Results for CCC(C)(C)n1nnnc1C(c1ccc(O)c(OC)c1)N1CCc2ccccc2C1 (configuration not stated) ?
RGS12 GoLoco inh: -18%; KAT2A inh: 33%; TexasRed fluor: 0%; VDR inh: inconclusive; TRb-SRC2 inh: 11%; VDR inh confirm: 11*; VDR FP: 28µM*; VDR bla: -2%; VDR cytotox: -7%

How did C/C=C\C1=C(CO)C(=O)[C@@H]2OC2C1=O (some centres not stated) do in these assays?
TexasRed fluor: inconclusive; TRb-SRC2 inh: -12%[11.2 µM]

How did O=C1N=c2ccccc2=C1c1c(O)n(-c2cccc(F)c2)[nH]c1=O do in these assays?
RGS12 GoLoco inh: 9%; KAT2A inh: -24%; TexasRed fluor: -4%; VDR inh: 71µM*; TRb-SRC2 inh: 4%; VDR inh confirm: 6*; VDR FP: inconclusive; VDR bla: -2%; VDR cytotox: -2%

How did CC(C)(C)c1ccc(-n2nc(C#N)c(Cl)cc2=O)cc1 do in these assays?
RGS12 GoLoco inh: 5%; KAT2A inh: -4%; TexasRed fluor: 0%; VDR inh: inconclusive; TRb-SRC2 inh: -11%; VDR inh confirm: 7.9*; VDR FP: 8.9µM*; VDR bla: 2.6µM*; VDR cytotox: inconclusive

How did Cc1ccc(S(=O)(=O)/C=C2\NC(=O)CS2)cc1 do in these assays?
RGS12 GoLoco inh: 0%; KAT2A inh: -22%; TexasRed fluor: 2%; VDR inh: -14%; TRb-SRC2 inh: -3%

What do the screens show for `O=S(=O)(/N=C(\Sc1ccccc1)c1ccccc1)c1ccc(Cl)cc1`?
RGS12 GoLoco inh: -7%; KAT2A inh: 4%; TexasRed fluor: -1%; VDR inh: 79µM*; TRb-SRC2 inh: -11%; VDR inh confirm: 12*; VDR FP: inconclusive; VDR bla: 27%; VDR cytotox: inconclusive

Source: PubChem
